Bioassay records: PubChem, National Center for Advancing Translational Sciences (NCATS)
This excerpt belongs to a sample that is enriched for hits.
KDM5B inhibitor: Primary screen for KDM5B Histone Demethylases FDH-coupled qHTS | Potency, µM (top dose mostly 57.7 µM), actives largely listed as inhibitors | AID 1347165, 2019 | 220,000 compounds, 2.6% hits | KDM5B demethylase, FDH-coupled NADH fluorescence (FDH is formaldehyde dehydrogenase) | Lysine-specific demethylase 5B (Homo sapiens), Q9UGL1; active = well fitted inhibition curve with a large enough effect; note: nearly all actives have a fitted effect of over 70% in size
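Here, H3K4me3 peptide (12.5 µM in substrate mix) is demethylated by KDM5BΔAP, 200 nM final, after 10 min compound exposure. Formaldehyde product is coupled through FDH (0.25 U/mL in mix) to NADH fluorescence; 30-min ΔRFU feeds dose-response curves.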
Numbers stand for hits.

O=S(=O)(NCCO)c1cc(Br)ccc1Br was read as KDM5B inhibitor inactive.
CCOC(=O)c1cc(S(=O)(=O)Nc2ccc(CC)cc2)[nH]n1 was read as KDM5B inhibitor inactive.
CCCC(=O)N1CC2(CCCN2CC2CC2)Cc2ccccc21 (centres undefined) was read as KDM5B inhibitor inactive.
`Cc1ccc(-c2cc3c(=O)n(CCNC(=O)c4ccc(F)cc4)ccn3n2)c(C)c1` gave KDM5B inhibitor inactive.
Cc1occc1-c1nnc(SCC(=O)c2cc(C)n(C3CC3)c2C)n1-c1ccccc1 was read as KDM5B inhibitor inactive.
For CC(C)N1C[C@H](O)C[C@H]1c1nnc2n1CCN(C(=O)CCc1ccccc1)CC2 the results were KDM5B inhibitor inactive.
For COc1ccc(-c2nnc(SC(C)C(=O)NC3CCCCC3)o2)cc1OC (centres undefined) the results were KDM5B inhibitor inactive.
Screening COc1ccc(Nc2nc(COC(=O)c3ccc4c(c3)C(=O)N(C)C4=O)cs2)cc1 returned KDM5B inhibitor inactive.
For CCOc1cc(/C=C2/NC(=O)NC2=O)ccc1OCc1ccccc1F the results were KDM5B inhibitor inactive.
For O=[S+]([O-])(c1ccc(Br)cc1)c1nnn2c1nc(NCc1ccc(F)cc1)c1ccccc12 the results were KDM5B inhibitor inactive.
CC(NC(=O)c1cn(C2CCC(N)CC2)nn1)c1ncnn1C (centres undefined) was read as KDM5B inhibitor inactive.
Cc1cc(C(=O)OCC(=O)Nc2ccc(C)c(C)c2)c2ccccc2n1 was read as KDM5B inhibitor inactive.
Screening CN(C)S(=O)(=O)c1ccc(-c2nc(C#N)c(NCCCN3CCOCC3)o2)cc1 returned KDM5B inhibitor inactive.
`CC1(C(=O)Nc2ccccc2)CN(Cc2ccccc2)Cc2ccc(N3CCOCC3)nc21` (centres undefined) gave KDM5B inhibitor 13µM.
CCc1noc(-c2ccn3c(CNC(=O)c4cc(F)cc(F)c4)nnc3c2)n1 was read as KDM5B inhibitor 25.1µM.
Screening O=C(Cc1cccs1)NCCc1csc(-c2ccccc2)n1 returned KDM5B inhibitor inactive.
Cc1noc(-c2ccc(OC3CN(C(=O)Nc4ccccc4)C3)cc2)n1 was read as KDM5B inhibitor inactive.
`O=C1CN(Cc2ccc(-c3cnc4c(OCc5ccccc5)nccn34)cc2)CCN1` gave KDM5B inhibitor 35.5µM.
Screening Cc1ccccc1CN1CC[C@H](c2nnc(-c3ccc(N(C)C)cc3)o2)C1 returned KDM5B inhibitor 32µM.
`COc1ccc2c(ccn2CC(=O)Nc2ccc3c(c2)OCO3)c1` gave KDM5B inhibitor inactive.
Screening COc1cc(CN(C(=O)c2cccc(NC(C)=O)c2)C2CC2)ccc1OC(F)F returned KDM5B inhibitor inactive.
Screening COCCn1c(C)nnc1-c1cc(-c2cccc(OC(F)(F)F)c2)ccn1 returned KDM5B inhibitor inactive.
CCOc1ccccc1C(=O)N1CCC(n2cc(-c3nc(-c4ccccc4)no3)nn2)CC1 was read as KDM5B inhibitor inactive.
`CCOC(=O)N1CCN(S(=O)(=O)c2cc(OCC)c(C)cc2OCC)CC1` gave KDM5B inhibitor inactive.
CCc1ccccc1CN1CCC2(Cc3ccccc3CNC2=O)C1 (centres undefined) was read as KDM5B inhibitor inactive.
O=C(c1ccc(-c2ccccc2)cc1)c1cc2ccccc2o1 was read as KDM5B inhibitor inactive.
`COCC(=O)Nc1ccc(-c2noc([C@@H]3CCCN3Cc3cc4ccccc4o3)n2)cn1` gave KDM5B inhibitor 31.6µM.
`COc1ccc(C(=O)O)cc1S(=O)(=O)Nc1ccccc1SCC(F)(F)F` gave KDM5B inhibitor inactive.
Screening O=C(NCCc1ccc(Cl)cc1)c1cc(-c2cnccc2Cl)c2cccn2n1 returned KDM5B inhibitor inactive.
c1cc2c(cc1C1CCCN1Cc1nnnn1C1CC1)OCCO2 (centres undefined) was read as KDM5B inhibitor inactive.
Screening Cc1cccc(-c2noc([C@@H]3C[C@@H](O)CN3Cc3ccccn3)n2)c1 returned KDM5B inhibitor inactive.
O=C(NCc1ccncc1)c1cc(C2CC2)nc2onc(C3CCCN3)c12 (centres undefined) was read as KDM5B inhibitor 79µM.
For COc1ccc(NC(=O)C2(Cc3ccccc3)CCCCC(=O)N2)cc1F (centres undefined) the results were KDM5B inhibitor inactive.
CCN(CC)c1ccc(/C=N/NS(=O)(=O)c2ccc(Cl)cc2)cc1 was read as KDM5B inhibitor inactive.
For CCCc1cc(=O)oc2c(C)c(OCC(=O)c3ccccc3)ccc12 the results were KDM5B inhibitor inactive.
COc1ccc(-c2noc([C@@H]3CCCN3Cc3ccc(S(C)(=O)=O)cc3)n2)cn1 was read as KDM5B inhibitor inactive.
`CCOc1ccc2oc(=O)cc(CN3CCN(Cc4ccccc4F)CC3)c2c1` gave KDM5B inhibitor inactive.
COc1cccc(-c2ncc3c(n2)OCCN(Cc2ccccc2)C3=O)c1 was read as KDM5B inhibitor 35.5µM.
Cc1csc(NC(=O)Cc2ccc(OCc3c(C)noc3C)cc2)n1 was read as KDM5B inhibitor inactive.
Screening CC(C)c1ccc(C(=O)N[C@H](C2CCNCC2)C2CC(O)C2)c(=O)n1C (some centres undefined) returned KDM5B inhibitor 25µM.
For COc1ccc(CN2CCc3nc(C(=O)NCc4cccc(F)c4)oc3CC2)cc1OC the results were KDM5B inhibitor inactive.
Screening Cc1nc([C@@H]2CN(C(=O)c3cccs3)C[C@H]2C(N)=O)n[nH]1 returned KDM5B inhibitor inactive.
For Cc1noc(C)c1Cc1ccc(C(=O)N2CCCCCCNC(=O)[C@@H]3CCCC[C@@H]32)o1 the results were KDM5B inhibitor inactive.
Screening Cc1ccc(NC(=O)N2Cc3[nH]cnc3C[C@H]2c2nc(-c3ccncc3)no2)cc1 returned KDM5B inhibitor inactive.
For O=C1NCC(=O)N2C(c3ccccc3)c3[nH]c4ccccc4c3C[C@@H]12 (some centres undefined) the results were KDM5B inhibitor inactive.
For COc1cccc(-c2cc3c(=O)n(CCNC(=O)Cc4cccc(F)c4)ccn3n2)c1 the results were KDM5B inhibitor inactive.
`O=C(NCc1ccncc1)c1cc(C2CC2)nc2ccccc12` gave KDM5B inhibitor inactive.
`CC1(C)[C@H](Cc2cc(COc3ccccc3)on2)C[C@@H]1NC(=O)c1cccs1` gave KDM5B inhibitor inactive.
`CCCCCCn1c(SCC(=O)Nc2ccccc2)nc2c1c(=O)[nH]c(=O)n2C` gave KDM5B inhibitor inactive.
Screening Cc1ncsc1CN1CCc2nn(CC3CC3)c(=O)n2CC1 returned KDM5B inhibitor inactive.
`O=C(CSc1n[nH]c(-c2ccccc2)n1)Nc1cccc(C(=O)Nc2cccc(C(F)(F)F)c2)c1` gave KDM5B inhibitor inactive.
`Cc1ccc(C(=O)N2CCCC(n3cc(-c4nc(-c5ccccc5)no4)nn3)C2)cc1` (centres undefined) gave KDM5B inhibitor inactive.
For CC(C)c1ccc(-c2nonc2NC(=O)c2cc(=O)c3cc(Cl)ccc3o2)cc1 the results were KDM5B inhibitor inactive.
`CN1C[C@@H](NC(=O)c2cnccn2)C[C@H]1c1nc(-c2ccc(OC(F)(F)F)cc2)no1` gave KDM5B inhibitor inactive.
`CC(=O)c1cnn(-c2cc(Nc3ccc(F)cc3F)nc(C)n2)c1C` gave KDM5B inhibitor inactive.
Screening COc1ccc(CN2CCc3nn(CC(C)C)c(=O)n3CC2)cc1Cn1ccnc1 returned KDM5B inhibitor inactive.
Cn1cc(S(=O)(=O)N2CCc3ccccc32)cc1C(=O)Nc1ccccc1F was read as KDM5B inhibitor inactive.
CCc1noc(-c2cccn3c(CNC(=O)C(C)c4ccccc4)nnc23)n1 (centres undefined) was read as KDM5B inhibitor 22.4µM.
COc1cc(Cl)c(C)cc1NC(=O)Cn1ccn2nc(-c3ccc(F)cc3)c(CO)c2c1=O was read as KDM5B inhibitor inactive.
For COc1ccc(-c2ccc(CN)cc2)cc1 the results were KDM5B inhibitor inactive.
Screening NC(=O)C1CCN(Cc2nnc3cc(-c4nc(-c5ccccc5)no4)ccn23)CC1 returned KDM5B inhibitor 6.31µM.
`Cc1ccc2c(C(=O)N3CCCCCC3)cc(NC(=O)C3CC3)cc2n1` gave KDM5B inhibitor 28.2µM.
